FBPA Giardia inh = Giardia lamblia aldolase inhibition | 290,000 tested, 0.71% active | AID 2451 | A8B2U2 | Potency, µM (highest dose often 59.6 µM), without a hit: at the top dose activity, negative = inhibition, actives largely listed as inhibitors | purified Giardia FBPA; also: potency is read from the fitted curve at half-maximal effect; % is scaled to controls: 0 for no effect and ±100 for the full control effect; nearly all actives have a fitted effect of over 55% in size
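40 nM FBPA preincubated 10 min at RT with compound (up to 57.5 uM final), then substrate plus GAPDH/TPI/NAD/arsenate coupling and diaphorase/resazurin added. Fluorescence read after 20 min at RT, 525/598 nm.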
Cycloheximide cs = counter-screen for Shiga toxin inhibitors: cycloheximide protein synthesis inhibition. cell reporter, cycloheximide protein synthesis inhibition counterscreen. max response, %. 300,000 tested, 12% active; in the data active = max response mostly above about 13%, no sharp cut-off; inactive = mostly below about 14%; also: read at 38.3 µM for the half of the compounds with a filed dose; 0% is about no effect
LmPK inhibitor = blocks Leishmania mexicana pyruvate kinase activity; Q27686; purified LmPK, Kinase-Glo ATP luminescence, 1 h; Potency, µM (top dose mostly 57.5 µM), inactives show top-dose activity change, negative = inhibition, most hits filed as inhibitors; 290,000 tested, 0.37% active; also: potency is read from the fitted curve at half-maximal effect; % is scaled to controls: 0 for no effect and ±100 for the full control effect
Target sequence (Q27686 whole entry, looked up): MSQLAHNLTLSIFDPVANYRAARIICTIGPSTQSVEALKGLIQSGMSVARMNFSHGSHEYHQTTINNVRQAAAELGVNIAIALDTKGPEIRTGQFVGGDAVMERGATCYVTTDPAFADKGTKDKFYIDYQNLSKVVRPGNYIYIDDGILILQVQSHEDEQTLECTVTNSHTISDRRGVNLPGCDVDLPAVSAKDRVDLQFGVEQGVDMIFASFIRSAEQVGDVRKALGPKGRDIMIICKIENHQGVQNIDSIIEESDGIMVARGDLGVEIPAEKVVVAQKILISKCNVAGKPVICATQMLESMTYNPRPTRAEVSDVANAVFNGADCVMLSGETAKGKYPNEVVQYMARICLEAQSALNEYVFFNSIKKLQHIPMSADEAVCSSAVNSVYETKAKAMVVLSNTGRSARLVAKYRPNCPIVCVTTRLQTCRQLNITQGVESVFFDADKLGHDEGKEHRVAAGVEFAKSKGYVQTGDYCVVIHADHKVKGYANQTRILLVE
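Purified LmPK (0.1 nM) with 0.5 mM PEP and 0.1 mM ADP in imidazole buffer pH 7.2 with MgCl2/KCl, 1 h at room temperature. ATP formed was read by luciferase luminescence and normalized to no-enzyme and uninhibited controls.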
Sm TGR block = inhibitors of Schistosoma mansoni thioredoxin glutathione reductase; Q962Y6; purified TGR, DTNB reduction, TNB absorbance 405 nm; Potency, µM (titrated, usually from 114 µM), inactives show at the top dose activity change, negative = inhibition, actives largely listed as inhibitors; 360,000 tested, 3% active; also: potency is read from the fitted curve at half-maximal effect; % is scaled to controls: 0 for no effect and ±100 for the full control effect; nearly all actives have a fitted effect of over 60% in size
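TGR 20 nM + NADPH 100 uM (dispensed conc.), cpd preinc 15 min RT; start with NADPH (500 uM addition) then DTNB (15 mM addition). Kinetic TNB absorbance, 405 nm filter. Four-parameter Hill fit across titration.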
Shiga inhibitor = Shiga toxin inhibition; Vero cells, Shiga toxin protein synthesis inhibition reporter; inhibition, % at 38.7 µM; 290,000 tested, 9.2% active; in the data active = inhibition mostly above about 28%, no sharp cut-off; inactive = mostly below about 43%; also: 0% is about no effect
TbPYK inhibitor = blocks Trypanosoma brucei pyruvate kinase; AID 624173; Potency, µM (top dose mostly 76.8 µM), for inactives: at the top dose activity, negative = inhibition, actives largely listed as inhibitors; Q57TT1; 410,000 tested, 0.12% active; TbPYK enzyme, Kinase-Glo Plus ATP luminescence, 45 min; also: potency is read from the fitted curve at half-maximal effect; % is scaled to controls: 0 for no effect and ±100 for the full control effect; nearly all actives have a fitted effect of over 50% in size
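In this concentration-response screen, enzyme-free wells defined baseline while DMSO plates tracked drift. Each reaction combined TbPYK, substrate, compound and 130 uM ADP for 45 min at room temperature. Kinase-Glo Plus luminescence gave the signal.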
An asterisk follows results filed as active; ? = inconclusive; · = no result shown; [ ] = remark or other dose. The entries come from a sample that favours hits as a whole. Unless noted, calls follow the shape of the dose curve; as a rule, active = well fitted curve in the direction sought with a large enough effect; inconclusive = small, poorly fitted or top-dose-only effect, or another doubt; inactive = no such curve, though single readings can be large; an effect the other way counts as inactive or inconclusive.

SMILES	FBPA Giardia inh	Cycloheximide cs	LmPK inhibitor	Sm TGR block	Shiga inhibitor	TbPYK inhibitor
Cc1cc(C)cc(Cn2ncc(Cl)c(Cl)c2=O)c1	-6.3%	35.7*	1.3%	2.82µM*	35.3	-1.3%
CCC(=O)c1ccc(N2CCC(C)CC2)c(F)c1	4.6%	30.4*	-2.2%	0.6%	36.1*	4.3%
CCC(CO)Oc1cc(NCc2ccccc2)c2ncn(C(C)C)c2c1 (stereo unspecified)	·	·	·	·	·	-10.2%
Cc1cc(C)cc(NC(=O)c2c(C)nc3ccccn23)c1	-2.0%	10.7	6.7%	·	16.0	-6.1%
CN(Cc1nc(-c2cccc(Cl)c2)no1)C1CCOCC1	0.8%	34.9*	1.8%	4.5%	83.8*	11.0%
COCC(=O)N[C@@H]1c2cc(OC)c(OC)cc2C[C@H]1OCc1ccccc1	·	·	·	·	·	4.4%
FC(F)Oc1ccc(N=C2SCC3CCCCN23)cc1 (stereo unspecified)	-5.1%	52.8*	-0.6%	14.0%	131.2*	2.8%
C/C(CC(=O)NCc1ccccc1Cl)=N/NC(=O)c1ccccn1	12.5%	25.5*	2.0%	-20.0%	79.3*	-2.5%
O=C(CCC(=O)Nc1ccc(F)cc1)N/N=C/c1ccccc1O	10.2%	24.2*	7.7%	15.6%	72.8*	0.2%
Cc1ccccc1N=Nc1c(O)n(C)c2ccccc12	-17.2%	-3.0	-5.4%	35.5µM*	-5.6	-16.7%
Cc1ccc(NC(=O)C2CCCN(S(=O)(=O)c3cccc4nsnc34)C2)cc1C (stereo unspecified)	·	·	·	10.9%	·	-1.0%
COc1ccc(NC(=O)Cc2nc3ccccc3[nH]2)cc1	13.0%	-3.6	3.5%	-28.6%	-19.2	7.0%
COc1ccccc1N(/N=C1\Sc2ccccc2C1=O)C(C)=O	0.8%	24.0*	-2.6%	11.3%	59.6*	3.7%
CO/N=C(/COc1ccc(F)cc1)c1ccc(OC)cc1	6.5%	-1.0	-0.1%	25.1µM*	21.0	-2.3%
CC/C(=N\Nc1ccnc2cc(Cl)ccc12)c1ccc(O)cc1	1.5%	-5.4	1.8%	50.1µM*	17.6	3.1%
O=C(NCc1ccccc1)c1nc(S(=O)(=O)Cc2ccccc2)ncc1Cl	·	27.5*	-4.1%	8.91µM*	48.3	-5.7%
Oc1ccccc1-c1nc2c3ccccc3c3ccccc3c2[nH]1	17.7µM*	9.1	9.1%	2.0%	35.7	-11.8%
COc1ccc(-c2cc(C(F)(F)F)nc(SCC(=O)N3CCOCC3)n2)cc1OC	7.0%	-1.4	4.4%	3.8%	-10.2	-5.3%
COc1ccc(Nc2cc(C(=O)NCc3ccccc3)c3ccccc3n2)cc1	·	·	·	-2.5%	·	2.1%
CC(=O)OC[C@@H]1O[C@H](CCO/N=C\[C@@H](C)[C@H](OCc2ccccc2)C(C)C)C=C[C@@H]1OC(C)=O	-4.5%[12.9 µM]	·	·	·	·	·
c1ccc(C2=Nc3ccccc3NC(c3ccccc3)C2)cc1 (stereo unspecified)	-28.2%	35.7*	2.3%	2.5%	125.5*	1.3%
COc1ccc(-c2nnc(SCC(=O)Nc3ncc(C(F)(F)F)cc3Cl)n2CC(C)C)cc1	9.2%	14.9*	2.5%	-9.2%	-6.8	?
O=C(/C=C/c1ccccc1)NC(=S)Nc1ncccn1	?	25.0*	-2.0%	6.0%	51.3*	1.3%
O=C(Nc1ccccc1OCc1cc(=O)n2ccccc2n1)c1cccc(Br)c1	·	·	·	0.2%	·	1.0%
N/C(=N\OC(=O)c1ccc2c(c1)OCO2)c1cccc(Br)c1	-7.2%	30.4*	12.6µM*	1.0%	86.8*	-29.7%
SMILES	FBPA Giardia inh	Cycloheximide cs	LmPK inhibitor	Sm TGR block	Shiga inhibitor	TbPYK inhibitor
Cc1[nH]n(-c2ccccc2)c(=O)c1/C=C1\C=NN=C1c1ccccc1	-12.8%	66.9*	4.5%	-9.0%	97.8*	-7.4%
O=C(Oc1ccc(-c2cn3c(n2)SCC3)cc1)c1ccccc1	3.3%	11.9*	-3.7%	-7.5%	11.1	-17.6%
Cc1c(C2Nc3ccccc3C(=O)N2O)cnn1C (stereo unspecified)	-11.1%	16.7*	-4.5%	-35.1%	-1.9	-1.4%
O=C(COc1ccccc1)Nc1ccccc1NS(=O)(=O)c1cccs1	12.0%	-2.4	1.2%	7.0%	17.5	-2.3%
CCOC(=O)c1c(C)[nH]c(C(=O)NNC(=O)c2ccccc2F)c1C	·	·	·	·	·	-4.6%
N#C/C(=C/c1ccc(N2CCCCCC2)o1)c1ccc(Cl)cc1	?	26.4	-1.2%	?	22.0	?
CCOC(=O)c1[nH]c(C)c(C(=O)OCC)c1C	0.4%	64.7*	7.9%	5.2%	138.4*	-1.3%
CC(c1ccco1)N(C(=O)c1ccc(Cl)c([N+](=O)[O-])c1)c1ccccn1 (stereo unspecified)	2.5%	11.3	-8.1%	-28.2%	7.6	5.0%
Cn1cccc1C(=O)OCC(=O)c1cc2ccccc2o1	-0.7%	28.8*	-2.4%	-3.7%	62.3*	-1.7%
COC(=O)c1ccc(COc2ccc(/C=N/O)cc2)o1	-18.0%	4.4	9.1%	?	20.2	3.2%
CN(C)S(=O)(=O)c1cccc(-c2cn3cccnc3n2)c1	-1.7%	4.8	4.0%	·	2.8	12.0%
Cc1ccc2nc(N(Cc3cccnc3)C(=O)C3CCCCC3)sc2c1	·	·	·	-1.1%	·	8.1%
O=C(CN(Cc1ccco1)Cc1cccs1)N1CCN(S(=O)(=O)c2cccc(F)c2)CC1	·	·	·	39.8µM*	·	4.7%
CC1CN/C(=C\C(=O)c2ccc(Cl)cc2)C(=O)N1 (stereo unspecified)	3.5%	25.2*	5.7%	-3.9%	49.8	-2.1%
O=C(CSc1nnc(-c2ccccc2)o1)N1CCCC1	6.5%	15.3*	0.7%	12.6%	58.5	-1.0%
Cc1cc(N(CCO)Cc2ccccc2)n2nc(-c3ccc(C(C)(C)C)cc3)nc2n1	·	·	·	-13.1%	·	-11.5%
COc1ccc(C(=O)C=CNNC(=O)c2ccc(Cl)cc2)cc1	15.7%	15.7*	0.7%	-27.5%	·	2.4%
COCCN(CC(=O)Nc1cccc(C)c1C)C(=O)c1oc2ccccc2c1C	·	·	·	·	·	0.1%
Cc1ccc(CNC(=O)CSc2nnc(C)c3c(C)n(-c4ccccc4)nc23)cc1	·	·	·	-2.5%	·	0.9%
O=C(NNC(=S)Nc1ccc(F)c(Cl)c1)C1CC1	-3.7%	-0.3	1.8%	10.9%	-6.7	-25.5%
Fc1ccc2nc(N3CCCC3)sc2c1	-1.1%	44.1*	-29.7%	?	84.7*	-10.4%
Cc1ccc(S(=O)(=O)N2CCOCC2)cc1C(=O)OCC(=O)c1ccc(Br)cc1	·	·	·	-10.2%	·	4.7%
O=C(N=C1N=C2C=CC=CN2Cc2ccccc21)c1ccc(S(=O)(=O)N2CCOCC2)cc1	3.5%	32.5*	-24.7%	0.9%	154.3*	-0.9%
CCN(CC(=O)Nc1c(F)cccc1F)C(=O)CSc1nc(C)cc(C)n1	·	-1.7	-1.4%	6.3%	11.2	-9.4%
